# Results as given in PMC5540273 (PLoS ONE, 2017).
# System: MKNK1
# Details: concentration: 1 μM, replicates: in singlicate; n = 1
# 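Further: KINOMEscan kinase panel screen.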
row,SMILES,%Inh
1,COc1ccc(NC(=O)c2ccoc2)cc1-c1ccc(C(=O)NCC2CC2)cc1 [GW810437],0%
2,Cn1cc(-c2cnc(N)c3c(-c4ccc5c(c4)CCN5C(=O)Cc4ccccc4)csc23)cn1 [GSK2593074],0%
3,Cc1ccc(NC(=O)c2ccc(Cl)c(Cl)c2)cc1-c1ccc(C(=O)Nc2ccncc2)cc1 [GSK1398460],11%
4,Cl.O=C(Nc1ccc(Oc2ccc3[nH]c(NC(=O)c4ccco4)nc3c2)cc1)Nc1cc(C(F)(F)F)ccc1F [GW683134],46%
5,Nc1ncc(-c2cn[nH]c2)c2scc(-c3ccc4c(c3)CCN4C(=O)Cc3ccccc3)c12 [GSK2593067],0%
6,O=C(O)C(F)(F)F.O=c1[nH]ccc2nc(N[C@@H]3CCNC3)nc(Nc3ccc4c(c3)S(=O)(=O)CC4)c12 [GSK2181306],3%
7,COc1ccc(C2=C(Nc3cccc(O)c3)C(=O)NC2=O)cc1 [SB-390766],93.5%
8,CSc1ccc(NC2=C(c3ccc(Cl)cc3)C(=O)NC2=O)cc1 [SB-317658],14%
9,Cc1cccc(Nc2nc(N[C@H]3CCCC[C@H]3N)ncc2C(N)=O)c1.Cl [GSK986310],0%
10,NCCC(NC(=O)c1cc(Br)c(-c2ccnc3[nH]ccc23)s1)c1ccccc1.O=C(O)C(F)(F)F.O=C(O)C(F)(F)F (stereo not drawn) [GSK1307810],32%
11,CN(c1ccc(NC(=O)Nc2cccc(Cl)c2)cc1)c1ccnc(N)n1.Cl [GW830707],52%
12,Fc1cc(Cl)ccc1Nc1ccnc2cc(-c3ccc(CN4CCSCC4)o3)ccc12 [GW560106],1%
13,Cn1cc(-c2ccc3c(c2)CCN3C(=O)Cc2cc(F)cc(F)c2F)c2c(N)ncnc21 [GSK2634140],5%
14,CCn1cnc2c(NCc3ccccc3)ncnc21 [SKF-96418],0%
15,COC(=O)Nc1nc2ccc(Oc3ccc(CC(=O)Nc4cc(C(F)(F)F)ccc4F)cc3)cc2[nH]1 [GW680903],13%
16,Cl.Cl.NCC(NC(=O)c1cc(-c2cccnc2)c(-c2ccnc3[nH]ccc23)s1)c1ccccc1 (stereo not drawn) [GSK1323434],0%
17,CN(c1ccc(NC(=O)N2CCN(CCCN3CCOCC3)CC2)cc1)c1ccnc(Nc2ccc(CS(C)(=O)=O)cc2)n1.Cl [GW830899],33%
18,COc1cccc(-c2nc(-c3ccccc3)[nH]c2-c2ccncc2)c1 [SB-610250],22%
19,Cl.Cl.NC(CNC(=O)c1cc(Br)c(-c2ccnc3[nH]ccc23)s1)c1ccccc1 (stereo not drawn) [GSK1322949],68%
20,O=C(Nc1n[nH]c2cc(-c3cccs3)ccc12)C1CC1 [SB-731284],31%
21,CN(c1ccc2c(c1)nc(NCc1ccccc1)n2C)c1ccnc(Nc2ccc(CS(C)(=O)=O)cc2)n1.Cl [GW811603],54%
22,CCOc1nccc(-c2c(-c3ccc(F)cc3)ncn2C2CCNCC2)n1 [SB-249175],57%
23,CC(C)(C)c1ccc(C(=O)Nc2cn3cc(-n4ccnc4)ccc3n2)cc1,8%
24,CNc1nccc(-c2ccc3c(N)n[nH]c3c2)n1 [GSK2206003],41%
